# Only some compounds are listed: those with a hit (about 11% of all), similar ones and a draw of the others.
# SW480 rerep: DNA re-replication induction in SW480 cells; 340,000 compounds, 1.8% hits; Potency, µM (titrated, usually from 46.1 µM), for the others: top-dose re-replication activation, most hits filed as activators; SW480 DNA re-replication, Hoechst DNA content imaging, 48 h; AID 624297; note: potency is the fitted concentration of half-maximal effect; % of control where 0% means no effect; nearly all actives have a fitted effect of over 55% in size
#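 Compounds, transferred as 23 nL by pin tool, were incubated with cells for 48 hr; DNA content per nucleus was then quantified by Hoechst staining and fluorescence plate imaging.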
# IL1B secr inh: blocks inflammasome-driven IL-1 beta release; THP-1 LPS/ATP IL-1B secretion, AlphaLISA, 16 h; active compounds read low; 360,000 compounds, 4.7% hits; activity change, % at 57.5 µM; AID 743279; in the data active = activity change below about -50%; inconclusive = mostly about -30% to -49%; note: % is set by controls: 0 for no effect and ±100 for the full control effect
#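 Secreted IL-1B measured by AlphaLISA bead assay after 16 h compound exposure of THP-1 cells; compounds (final up to 57.5 uM) added 1 h before LPS (250 ng/mL) and ATP (1.25 mM) stimulation; lower signal means less secretion.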
# RORgamma inh: inhibitors of mouse ROR gamma transcriptional activity. P51450. Drosophila S2 Gal4-RORgamma UAS-luciferase reporter, 20 h. Potency, µM (doses to about 53.6 µM), for inactives: at the highest dose activity change, negative = inhibition, usual class: inhibitors. 310,000 compounds, 5.4% hits; note: potency is the fitted concentration of half-maximal effect; % is set by controls: 0 for no effect and ±100 for the full control effect; nearly all actives have a fitted effect of over 60% in size
# Target sequence (P51450 whole entry, looked up, the tested form may be a part): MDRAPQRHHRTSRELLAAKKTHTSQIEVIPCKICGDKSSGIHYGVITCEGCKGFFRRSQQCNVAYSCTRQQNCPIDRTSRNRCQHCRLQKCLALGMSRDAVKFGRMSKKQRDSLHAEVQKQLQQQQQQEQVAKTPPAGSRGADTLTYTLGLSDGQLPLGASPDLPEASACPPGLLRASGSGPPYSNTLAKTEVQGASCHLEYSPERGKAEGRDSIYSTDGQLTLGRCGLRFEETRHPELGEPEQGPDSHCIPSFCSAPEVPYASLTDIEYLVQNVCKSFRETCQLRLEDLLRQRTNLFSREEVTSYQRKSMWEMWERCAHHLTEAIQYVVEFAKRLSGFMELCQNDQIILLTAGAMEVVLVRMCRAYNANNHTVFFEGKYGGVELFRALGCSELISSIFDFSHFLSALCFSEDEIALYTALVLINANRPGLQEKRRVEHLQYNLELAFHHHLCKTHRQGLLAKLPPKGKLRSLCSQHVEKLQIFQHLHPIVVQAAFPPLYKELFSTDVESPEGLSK
#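 Using a luciferase readout, inhibitors were identified by reduced reporter activity in Drosophila cells coexpressing a copper-inducible Gal4–ROR gamma fusion and UAS-driven Photinus luciferase, incubated 20 hr after 700 uM copper sulfate.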
# MCF10A rerep: induces DNA re-replication in MCF 10a normal breast cells; MCF 10A DNA re-replication, Hoechst nuclear intensity, 48 h; Potency, µM (series often up to 46.1 µM), for inactives: top-dose activity, positive = re-replication, hits mostly activators; 350,000 compounds, 2.9% hits; AID 624296; note: potency is the fitted concentration of half-maximal effect; % of control where 0% means no effect; nearly all actives have a fitted effect of over 50% in size
# VP16 counter: inhibits Gal4-VP16 luciferase reporter, ROR gamma counter-screen; Drosophila S2 Gal4-VP16 UAS-luciferase, luminescence, 20 h; 310,000 compounds, 3.5% hits; Potency, µM (titrated, usually from 53.6 µM), for the others: at the highest dose activity, negative = inhibition, actives largely listed as inhibitors;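 note: Gal4-VP16 expression switched on by copper sulfate through the metallothionein promoter; potency is the fitted concentration of half-maximal effect; % is set by controls: 0 for no effect and ±100 for the full control effect; nearly all actives have a fitted effect of over 50% in size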
# Numbers without * were called inactive; ? = inconclusive; nt = no result shown; [ ] = another dose, or the depositor's remark. Unless noted, calls come from the whole dose curve; as a rule, active = well fitted curve in the direction sought with a large enough effect; inconclusive = small, poorly fitted or top-dose-only effect, or another doubt; inactive = no such curve, though single readings can be large; an effect the other way counts as inactive or inconclusive.
SMILES,SW480 rerep,IL1B secr inh,RORgamma inh,MCF10A rerep,VP16 counter
O=C(CN1C(=O)NC2(CCCC2)C1=O)NCc1cccc(Cl)c1,-12%,-59*,nt,0%,nt
O=C(NNC(=O)c1ccccc1O)c1ccc(NS(=O)(=O)c2ccc(F)cc2)cc1,?,105,nt,11%,nt
CCCSc1ncnc2[nH]ncc12,1%,1,nt,-4%,nt
Cc1cccc(NC(=O)CSc2nc3c([nH]c4ccccc43)c(=O)n2C)c1,?,18,13µM*,?,?
CC(=O)N1CCc2c(sc(NC(=O)CCS(=O)(=O)c3ccccc3)c2C(N)=O)C1,21µM*,12,-1%,?,3%
Cc1cccc(NC(=O)CN2CCN(C(=O)c3c(C)nn(Cc4ccccc4)c3C)CC2)c1C,5%,8,nt,10%,nt
CCN(CC)CCNC(=O)c1c(C)[nH]c(/C=C2\C(=O)Nc3ccc(F)cc32)c1C,0%,nt,-9%[10 µM],1%,-11%
CCC(c1nnnn1-c1ccc2c(c1)OCCO2)N1CCN(c2ccccc2OC)CC1 (centres undefined),nt,0,nt,nt,nt
Cc1ccc2cccc(NC(=S)NC(=O)c3ccccc3)c2n1,16µM*,24,1.8µM*,?,7.9µM*
CCCC1([C@H](O)C/C=C/[C@H]2[C@H](O)CC(=O)[C@@H]2CCCCCCC(=O)OC)CCC1,nt,nt,-36%,nt,?
COc1ccc(NC(=O)NC2(C(=O)N3CCCC(C)C3)CCCCC2)cc1 (centres undefined),-9%,7,-7%,?,0%
Clc1nnc(NC2CCCCC2)c(Cl)c1Cl,nt,28,nt,nt,nt
CCCCOCCCNC(=O)C[C@@H]1C[C@@]2(C(=O)OCC)CCCC=C2N(Cc2ccc(Cl)cc2Cl)C1=O,nt,-79*,nt,nt,nt
COC(=O)c1ccc(Cn2c(O)c(N=NC(N)=S)c3ccccc32)o1,23µM*,?,1.1µM*,1%,13µM*
O=C(CC(Sc1ccccc1)c1cccs1)c1ccco1 (centres undefined),0%,-70*,?,-6%,1%
COc1ccc(-c2nn(-c3ccccc3)cc2/C=N/N=C(N)N)cc1OC,?,?,25%,?,-7%
CC12C=C(/C=C/C=C/c3ccco3)C(C)(C1)C(/C=C/c1ccco1)CC2=O (centres undefined),nt,nt,21%[10 µM],nt,-2%[10 µM]
CC(NC(=O)C(Cc1ccccc1)NC(=O)c1ccccc1)C(=O)O (centres undefined),-14%,4,1%,-2%,-5%
C/C(=N\NC(=O)CN1CCCCC1)c1ccccc1O,6.5µM*,164,3.5µM*,15%,16µM*
S=C(NCCc1ccccc1)Nc1ccc(Cl)cc1,nt,0,6.3µM*,?,?
CCN(CC)CCCCn1c(-c2ccccc2)nc2c(N(CCOC)CCOC)nc(C)nc21,nt,nt,1%,nt,22%
CN(C)S(=O)(=O)c1ccc(C(=O)Nc2nc(-c3cccs3)cs2)cc1,13%,-3,3%,?,-19%
CCOC(=O)C1=C(c2ccccc2)O/C(=C(\C(=O)OC)C(F)(F)F)S1,-4%,-5,4%,1%,-2%
CCCCCCCCN1C(=O)[C@H](CC(=O)NCc2ccc(OC)c(OC)c2)C[C@@]2(C(=O)OC)CCCCC=C12,nt,-58*,nt,nt,nt
CN(C)C1C(=O)C(C(N)=O)C(=O)C2(O)C(=O)C3C(=O)c4c(O)ccc(Cl)c4C(O)C3CC12 (centres undefined),nt,nt,-11%,nt,-8%
SMILES,SW480 rerep,IL1B secr inh,RORgamma inh,MCF10A rerep,VP16 counter
O=C(NC(NC(=S)Nc1ccccc1Cl)C(Cl)(Cl)Cl)c1cccc(Cl)c1 (centres undefined),?,-87*,?,?,13µM*
O=S(=O)(c1ccccc1)c1cnn2c(C(F)(F)F)cc(-c3ccccc3)nc12,10%,15,-13%,?,-29%
O=C(Cc1ccccc1)NNc1c2ccccc2nc2ccccc12,-20%,18,?,-8%,?
O=C(NC1CCCc2ccccc21)C1CCN(c2nnc(-n3cccc3)s2)CC1 (centres undefined),-1%,-26,?,16µM*,1%
CCCC(=O)N1CCC1(C)C(=O)Nc1cc(OC)ccc1OC (centres undefined),nt,32,nt,nt,nt
CN(C)c1cc(-c2ccc(C#N)cc2)oc(=O)c1Cl,31%,-2,-2%,-3%,-6%
CC(C)[C@@H]1CN=C(N)N1C[C@@H]1CCCN1C[C@H](C)N1C[C@@H](Cc2ccccc2)N(CCc2ccc(Cl)c(Cl)c2)C1=N,-92%,-75*,nt,-4%,nt
COC(=O)C1=C[C@@H](C(=O)OC)C2C3=C(C(=O)[C@@]2(C)NC(=O)c2ccccc2)[C@H](c2ccccc2)[C@@H]2C(=O)N(c4ccccc4)C(=O)[C@@H]2[C@@H]3C1 (some centres undefined),nt,nt,-9%,nt,0%
CSc1cc(/C=N/O)c(SC)s1,2%,-18,?,2%,?
COc1ccc(NC(=O)c2cc(-c3cc(F)ccc3OC)n[nH]2)cc1OC,nt,-5,nt,nt,nt
O=C(CCCN1CCC(C(O)c2ccc(F)cc2)CC1)c1ccc(F)cc1 (centres undefined),nt,-17,nt,nt,nt
O=C(CCC(F)(F)F)N1CCCC(CO)(CCc2ccccc2)C1 (centres undefined),?,0,2%,0.65µM*,-9%
Cc1ccc(NC(=S)N/N=C2\CC(C)(C)Oc3ccc(O)cc32)cc1,-176%,-4,5.6µM*,21µM*,5µM*
CC(=O)c1ccc(NC(=O)Nc2cccc(Cl)c2)cc1,2%[9.22 µM],-96*,?,?,19%
C=C1C=CS(=O)(=O)N(C(CC(C)C)C(=O)OC)C1 (centres undefined),nt,nt,-5%,nt,-7%
CN(CC(=O)Nc1ccc(Cl)c(C(F)(F)F)c1)C(=O)c1cc(-c2ccncc2)nc2ccccc12,?,-96*,nt,?,nt
O=C(c1ccccc1)N(Cc1ccc(F)cc1)C1CCS(=O)(=O)C1 (centres undefined),-8%,0,?,15%,9%
COc1cc(C(=O)NCCNc2nc3c(C)c(C)ccc3cc2C#N)cc(OC)c1OC,?,-24,12%[1.91 µM],21µM*,14%
S=C(Nc1ccc(Oc2ccccc2)cc1)NC1CCCCCC1,2%,-76*,1.8µM*,15µM*,3.2µM*
CCOc1cc(/C=C2/SC(=S)NC2=O)ccc1OC(=O)c1ccco1,?,-51*,?,?,9%
